# PubChem BioAssay (Tox21)
# Results filed as inconclusive are left out. Entries that show only a call come without a potency. A number with no mark means an inactive call. Calls of active or inactive are those of the source. Unless noted, the call rests on the fitted dose curve; in most records, active means well fitted curve in the direction sought with a large enough effect in the repeat runs; inconclusive means weak or mixed curves; inactive means no such curve, though single readings can be large; an effect the other way counts as inactive or inconclusive.
# Assays:
# [1] = molecular target: Peroxisome proliferator-activated receptor delta (Homo sapiens) (UniProt Q03181); test: qHTS assay to identify small molecule agonists of the peroxisome proliferator-activated receptor delta (PPARd) signaling pathway (AID 743212; calls by dose curve;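 further: HEK293H cells with PPARd UAS beta-lactamase reporter GeneBLAzer system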)
# Sequence of Peroxisome proliferator-activated receptor delta (Homo sapiens) (Q03181 whole entry, looked up): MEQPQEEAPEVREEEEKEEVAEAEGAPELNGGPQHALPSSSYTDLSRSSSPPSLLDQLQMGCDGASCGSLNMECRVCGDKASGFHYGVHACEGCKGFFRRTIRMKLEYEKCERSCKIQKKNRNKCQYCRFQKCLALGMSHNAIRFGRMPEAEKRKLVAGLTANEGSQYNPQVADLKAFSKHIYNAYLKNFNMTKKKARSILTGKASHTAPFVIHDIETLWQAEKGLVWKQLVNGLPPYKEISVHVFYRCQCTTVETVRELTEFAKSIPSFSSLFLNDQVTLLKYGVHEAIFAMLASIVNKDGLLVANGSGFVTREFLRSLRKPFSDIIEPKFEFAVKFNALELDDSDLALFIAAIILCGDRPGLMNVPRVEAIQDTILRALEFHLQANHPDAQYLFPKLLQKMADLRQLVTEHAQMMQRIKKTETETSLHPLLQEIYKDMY
# Outline: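 Beta-lactamase reporter readout: a ratiometric FRET signal from the LiveBLAzer substrate after 2 h at room temperature. Compound exposure at 37 °C in PPARδ-bla HEK293H cells driven by an upstream activator sequence.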
# [2] = qHTS assay to identify small molecule antagonists of the peroxisome proliferator-activated receptor delta (PPARd) signaling pathway - cell viability counter screen (AID 743213); further: nearly all actives have a fitted effect of over 50% in size
# Outline: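 Cytotoxicity counter screen: CellTiter-Glo luminescence read 30 min after addition, in the same wells as the reporter assay. There, PPARd UAS-bla HEK293H cells (3000/well) were treated 17 h at 37 C with compound and 300 nM L165041.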
# [3] = molecular target: Peroxisome proliferator-activated receptor delta (Homo sapiens) (UniProt Q03181); test: qHTS assay to identify small molecule antagonists of the peroxisome proliferator-activated receptor delta (PPARd) signaling pathway (AID 743215; active means well fitted inhibition curve with a large enough effect in the signal ratio in the repeat runs, not every such curve was filed as active; the % refers to the signal ratio;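 further: cells stimulated with agonist L165041 at 300 nM final during compound exposure; series mostly up to about 62 µM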)
# Outline: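 Plated HEK293H PPARd-bla cells rested 5 h at 37 C and 5% CO2. Compound, then agonist L165041 at 300 nM final, was added; 17 h at 37 C followed. Substrate loading, 2 h room temperature, fluorescence measured.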
# [4] = molecular target: Bile acid receptor (Homo sapiens) (UniProt Q96RI1); test: qHTS assay to identify small molecule antagonists of the farnesoid-X-receptor (FXR) signaling pathway (AID 743217; active means well fitted inhibition curve with a large enough effect in the signal ratio in the repeat runs, not every such curve was filed as active; the % refers to the signal ratio; further: potency means the concentration at half of the fitted maximal effect)
# Sequence of Bile acid receptor (Homo sapiens) (Q96RI1 whole entry, looked up): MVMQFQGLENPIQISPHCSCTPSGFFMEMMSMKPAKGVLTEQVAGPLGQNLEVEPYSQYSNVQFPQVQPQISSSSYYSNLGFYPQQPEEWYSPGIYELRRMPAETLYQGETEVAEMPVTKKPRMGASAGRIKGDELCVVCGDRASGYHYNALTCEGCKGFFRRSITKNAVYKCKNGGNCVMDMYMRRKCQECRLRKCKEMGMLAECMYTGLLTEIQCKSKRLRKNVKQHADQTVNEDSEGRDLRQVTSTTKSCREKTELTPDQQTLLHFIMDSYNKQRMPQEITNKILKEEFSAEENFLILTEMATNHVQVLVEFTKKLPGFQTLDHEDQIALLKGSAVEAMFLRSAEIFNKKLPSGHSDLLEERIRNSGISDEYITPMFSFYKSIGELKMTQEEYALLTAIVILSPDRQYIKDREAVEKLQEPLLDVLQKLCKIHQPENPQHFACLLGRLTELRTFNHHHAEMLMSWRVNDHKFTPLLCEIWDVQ
# Outline: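 Screen of the Tox21 10K library in quantitative HTS format using FXR-UAS-bla HEK 293T reporter cells. Agonist chenodeoxycholic acid, 50 uM final, added with compounds; 16 h incubation at 37 °C; beta-lactamase FRET fluorescence measured.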
# [5] = qHTS assay to identify small molecule agonists of the farnesoid-X-receptor (FXR) signaling pathway - cell viability counter screen (AID 743218); further: nearly all actives have a fitted effect of over 45% in size; further: potency means the concentration at half of the fitted maximal effect
# Outline: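 Viability of FXR-bla HEK 293T cells is measured by ATP-based CellTiter-Glo luminescence following 16 h compound treatment at 37 C and a prior 2 h room-temperature beta-lactamase substrate step.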
# [6] = molecular target: Bile acid receptor (Homo sapiens) (UniProt Q96RI1); test: qHTS assay to identify small molecule agonists of the farnesoid-X-receptor (FXR) signaling pathway (AID 743220; active means well fitted activation curve with a large enough effect in the signal ratio in the repeat runs, not every such curve was filed as active; the % refers to the signal ratio)
# Outline: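 FXR-UAS-bla HEK 293T cells carrying a UAS-driven beta-lactamase reporter were plated for 5 h at 37C/5% CO2, then exposed to DMSO-dissolved Tox21 10K compounds for 16 h at 37C. A LiveBLAzer B/G FRET substrate was loaded for 2 h at room temperature before fluorescence reading.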
# [7] = qHTS assay to identify small molecule antagonists of the farnesoid-X-receptor (FXR) signaling pathway - cell viability counter screen (AID 743221; active means well fitted cell-killing curve with a large enough effect in the repeat runs, not every such curve was filed as active; further: nearly all actives have a fitted effect of over 50% in size)
# Outline: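 Quantitative HTS of the Tox21 10K library run in parallel with the beta-lactamase reporter read. HEK 293T cells carrying a UAS-driven bla reporter got compound and 50 uM CDCA (final) for 16 h; ATP-based luminescence followed.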
# [8] = molecular target: Vitamin D3 receptor (Homo sapiens) (UniProt P11473); test: qHTS assay to identify small molecule agonists of the vitamin D receptor (VDR) signaling pathway (AID 743222; calls by dose curve)
# Sequence of Vitamin D3 receptor (Homo sapiens) (P11473 whole entry, looked up): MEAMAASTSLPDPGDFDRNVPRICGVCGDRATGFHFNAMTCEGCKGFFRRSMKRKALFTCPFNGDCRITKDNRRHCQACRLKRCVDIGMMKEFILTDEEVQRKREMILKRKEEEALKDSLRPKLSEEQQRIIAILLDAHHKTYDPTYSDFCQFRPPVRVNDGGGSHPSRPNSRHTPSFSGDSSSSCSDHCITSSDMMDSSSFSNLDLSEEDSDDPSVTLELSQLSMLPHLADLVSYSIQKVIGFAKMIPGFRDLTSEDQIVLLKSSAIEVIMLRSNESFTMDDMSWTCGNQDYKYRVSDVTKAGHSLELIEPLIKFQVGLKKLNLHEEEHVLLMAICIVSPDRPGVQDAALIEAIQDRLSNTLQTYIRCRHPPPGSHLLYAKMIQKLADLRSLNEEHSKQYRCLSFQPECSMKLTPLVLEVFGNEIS
# Outline: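 Fluorescence from cleaved LiveBLAzer B/G FRET substrate served as readout. VDR-bla cells had been treated 16 h at 37C with test compounds in DMSO, following a 4 h settling period, and substrate was loaded for 2 h at RT.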
# [9] = molecular target: Vitamin D3 receptor (Homo sapiens) (UniProt P11473); test: qHTS assay to identify small molecule antagonists of the vitamin D receptor (VDR) signaling pathway (AID 743223; active means well fitted inhibition curve with a large enough effect in the signal ratio in the repeat runs, not every such curve was filed as active; the % refers to the signal ratio)
# Outline: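 Fluorescence from LiveBLAzer B/G FRET substrate, read after 2 h at room temperature, reflects beta-lactamase reporter activity in VDR-bla cells treated 16 h at 37C with compounds and agonist 1alpha,25-dihydroxyvitamin D3 (3 nM final).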
# [10] = qHTS assay to identify small molecule agonists of the vitamin D receptor (VDR) signaling pathway - cell viability counter screen (AID 743224); further: series mostly up to about 63 µM; nearly all actives have a fitted effect of over 50% in size
# Outline: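 Compounds were pin-transferred onto VDR-bla cells plated 4 h earlier; following 16 h incubation at 37C, cell viability was quantified by CellTiter-Glo luminescence after 30 min at room temperature.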
SMILES,Potency [1],Potency [2],Potency [3],Potency [4],Potency [5],Potency [6],Potency [7],Potency [8],Potency [9],Potency [10]
Cc1cccc(C(=O)O)c1O,inactive,inactive,inactive,inactive,inactive,inactive,inactive,inactive,inactive,inactive
C[C@@H](O)[C@H](N)C(=O)O,inactive,inactive,inactive,inactive,inactive,inactive,inactive,–,–,–
COC(=O)Nc1nc2ccc(C(=O)c3ccccc3)cc2[nH]1,inactive,inactive,inactive,1.06 µM (active),inactive,inactive,inactive,inactive,–,–
COC(=O)c1ccccc1OC,inactive,inactive,inactive,inactive,inactive,inactive,inactive,–,–,inactive
CCCCCCCCCCCCOC(=O)c1ccc(O)cc1,inactive,inactive,inactive,44 µM (active),49.3 µM (active),–,–,inactive,inactive,–
Nc1ccc(Oc2ccc(Cl)cc2)cc1,inactive,inactive,inactive,inactive,inactive,inactive,inactive,–,inactive,inactive
CCCNCCC,inactive,inactive,inactive,inactive,inactive,inactive,inactive,inactive,–,inactive
CN(C)Cc1ccccc1O,inactive,inactive,inactive,inactive,–,inactive,inactive,inactive,inactive,inactive
Cc1cc(-n2nc3ccc(Cl)cc3n2)c(O)c(C(C)(C)C)c1,inactive,inactive,inactive,inactive,inactive,–,inactive,inactive,inactive,inactive
OC1CCC(C2CCCCC2)CC1 (stereo not drawn),inactive,inactive,inactive,inactive,inactive,inactive,inactive,inactive,inactive,inactive
Cc1ccc(C(=O)O)cc1,inactive,inactive,inactive,inactive,inactive,inactive,inactive,–,–,inactive
[Cl][Pt-2]([Cl])([Cl])[Cl],inactive,inactive,inactive,inactive,inactive,inactive,inactive,inactive,inactive,–
Nc1nc2c(ncn2COCCO)c(=O)[nH]1,inactive,inactive,inactive,inactive,inactive,inactive,inactive,–,–,–
FC(F)(F)c1cccc(Cl)c1,inactive,inactive,inactive,inactive,inactive,inactive,inactive,–,–,inactive
CCCCCCCC,inactive,inactive,inactive,inactive,–,inactive,inactive,inactive,inactive,–
OC12N=C(c3ccccc3)SC1Cc1cc(Cl)ccc12 (stereo not drawn),inactive,inactive,inactive,inactive,inactive,inactive,inactive,inactive,inactive,inactive
CCCC[P+](C)(CCCC)CCCC,inactive,inactive,inactive,inactive,–,inactive,inactive,inactive,inactive,–
COC(C)=O,inactive,inactive,inactive,inactive,inactive,inactive,inactive,–,–,–
CCCCC(CC)COC(=O)CCCCC(=O)OCc1ccccc1 (stereo not drawn),inactive,inactive,inactive,inactive,inactive,inactive,inactive,inactive,inactive,inactive
C=C(C)c1cccc(C(=C)C)c1,inactive,inactive,inactive,inactive,inactive,inactive,inactive,–,–,inactive
S=c1nccc[nH]1,inactive,inactive,inactive,inactive,inactive,inactive,inactive,–,–,inactive
O=C(/C=C/c1ccccc1)OC/C=C/c1ccccc1,inactive,inactive,inactive,inactive,–,inactive,inactive,inactive,inactive,inactive
CCCCOC(=O)CC,inactive,inactive,inactive,inactive,inactive,inactive,inactive,inactive,inactive,–
CCc1ccc(Br)cc1,inactive,inactive,inactive,inactive,–,inactive,inactive,inactive,inactive,inactive
C/C=C/C=C/COC(=O)C(C)C,inactive,inactive,inactive,inactive,inactive,–,inactive,inactive,inactive,inactive
CC(=O)c1ccc(C(C)=O)cc1,inactive,inactive,inactive,inactive,inactive,inactive,–,inactive,–,–
C[Si](Cl)(c1ccccc1)c1ccccc1,inactive,inactive,inactive,inactive,inactive,inactive,inactive,inactive,inactive,inactive

SMILES,Potency [1],Potency [2],Potency [3],Potency [4],Potency [5],Potency [6],Potency [7],Potency [8],Potency [9],Potency [10]
CCCCCCOC(=O)C(C)CC (stereo not drawn),inactive,inactive,inactive,inactive,inactive,inactive,inactive,–,–,inactive
CC(C)Cn1cnc2c(N)nc3ccccc3c21,inactive,inactive,inactive,inactive,inactive,inactive,inactive,inactive,inactive,–
Nc1ccc(C(=O)O)c(O)c1,inactive,inactive,inactive,inactive,inactive,inactive,inactive,inactive,inactive,–
COC(=O)c1ccccc1C,inactive,inactive,inactive,inactive,inactive,inactive,inactive,–,–,inactive
CC(C)CCOC(=O)/C=C/c1ccccc1,inactive,inactive,inactive,inactive,inactive,inactive,inactive,inactive,–,inactive
O=[N+]([O-])c1ccc(O)cc1C(F)(F)F,inactive,inactive,inactive,inactive,inactive,inactive,inactive,inactive,inactive,–
c1cnccn1,inactive,inactive,inactive,inactive,inactive,inactive,inactive,–,–,–
O=C(O)Cc1ccccc1Nc1c(Cl)cccc1Cl,inactive,inactive,inactive,inactive,inactive,inactive,inactive,inactive,–,–
COc1cc(S(=O)(=O)O)c(C)cc1N=Nc1c(O)ccc2cc(S(=O)(=O)O)ccc12,inactive,inactive,inactive,inactive,inactive,inactive,inactive,inactive,inactive,inactive
CCCCCc1ccc(Cl)cc1,inactive,inactive,inactive,inactive,inactive,inactive,inactive,inactive,–,inactive
C=Cc1ccccc1C=C,inactive,inactive,inactive,inactive,inactive,inactive,inactive,inactive,inactive,inactive
[Cu+],inactive,inactive,inactive,–,inactive,–,inactive,–,–,–
CCCCOC(=O)CO,inactive,inactive,inactive,–,inactive,–,inactive,inactive,inactive,inactive
O=C(O)c1cc(=O)c2ccccc2o1,inactive,inactive,inactive,–,inactive,–,inactive,inactive,inactive,–
C=Cc1cccc(C)c1,inactive,inactive,inactive,–,inactive,–,inactive,inactive,inactive,inactive
Cc1c(C)c([N+](=O)[O-])c(C(C)(C)C)c([N+](=O)[O-])c1C,inactive,inactive,inactive,–,inactive,–,inactive,–,–,–
Cc1ccc(-c2ccccc2)cc1,inactive,inactive,inactive,–,inactive,–,inactive,inactive,–,–
CCC(=O)C(=O)CC,inactive,inactive,inactive,–,inactive,–,inactive,inactive,inactive,inactive
CCC(=O)OC(=O)CC,inactive,inactive,inactive,inactive,–,inactive,inactive,–,–,inactive
c1ccsc1,inactive,inactive,inactive,–,inactive,–,inactive,inactive,inactive,–
CN(C)CCN1CCN(c2cccc(Cl)c2)C1=O,inactive,inactive,inactive,–,inactive,–,inactive,inactive,inactive,inactive
CC1=Nc2ccccc2C1(C)C,inactive,inactive,inactive,–,inactive,–,inactive,inactive,inactive,inactive
Cc1cccc2cccnc12,inactive,inactive,inactive,–,inactive,–,inactive,inactive,inactive,inactive
C#Cc1ccc(-c2ccccc2F)cc1,inactive,inactive,inactive,inactive,–,inactive,inactive,–,–,inactive
CC(=O)Oc1cc2c(s1)CCN(C(C(=O)C1CC1)c1ccccc1F)C2 (stereo not drawn),inactive,inactive,inactive,–,inactive,–,inactive,inactive,–,inactive
O=[N+]([O-])c1cccc(C(F)(F)F)c1,inactive,inactive,inactive,–,inactive,–,inactive,inactive,inactive,inactive
